Screens: PubChem, National Center for Advancing Translational Sciences (NCATS)
Only some compounds are listed: those with a hit (about 19% of all), similar ones and a draw of the others.
HT1080 IDH1KD tx: toxicity to HT-1080 IDH1 knockdown cells (counter line); Potency, µM (top dose mostly 46.1 µM), inactives show at the highest dose activity, negative = toxicity, actives largely listed as cytotoxic; 360,000 tested, 2% active; AID 686971; HT-1080 IDH1 knockdown viability, ATP luminescence, 48 h;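 note: potency is the fitted concentration of half-maximal effect; 0% = DMSO wells and -100% = cell-free medium wells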
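After a 2 h attachment period, IDH1KD HT-1080 cells took pin-transferred compound for 48 h at 37 °C; ATP-based luminescence after 10 min room-temperature reagent incubation reported viability.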
TDP1 cell noCPT: qHTS for Inhibitors of human tyrosyl-DNA phosphodiesterase 1 (TDP1): qHTS in cells in absence of CPT | DT40 Tdp1-/- hTDP1 cells, no CPT, ATP luminescence, 48 h | AID 686978, 2013 | 420,000 tested, 15% active | Potency, µM (titrated, usually from 46.2 µM), for the others: at the top dose activity change, negative = growth inhibition, most hits filed as inhibitors; note: potency is the fitted concentration of half-maximal effect; nearly all actives have a fitted effect of over 55% in size
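Readout: luminescence from CellTiter-Glo after 30 min in the dark at RT. Cells: DT40 Tdp1-/- with stable hTDP1, 400/well. Exposure: compounds alone, ≥48 hr, 37 °C.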
TDP1 cell CPT: growth inhibition of DT40 Tdp1-/-;hTDP1 cells with camptothecin (screen for TDP1 inhibitors); 420,000 tested, 12% active; AID 686979; chicken DT40 Tdp1-/-;hTDP1 cells + 20 nM CPT, ATP luminescence, 48 h; Potency, µM (top dose mostly 46.2 µM), for the others: at the highest dose activity change, negative = growth inhibition, usual class: inhibitors; note: potency is the fitted concentration of half-maximal effect; nearly all actives have a fitted effect of over 55% in size
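Chicken DT40 Tdp1-/- cells stably complemented with human TDP1 were seeded at 400 cells/well in medium containing 20 nM camptothecin, exposed to pin-transferred compounds, and grown at 37 °C for at least 48 hr. Viability was read as ATP luminescence.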
HT1080NT lethal: kills 2HG-producing HT-1080-NT fibrosarcoma cells | HT-1080-NT fibrosarcoma viability, CellTiter-Glo ATP luminescence, 48 h | Potency, µM (titrated, usually from 46.1 µM), for inactives: at the top dose activity, negative = less viability, usual class: cytotoxic | 360,000 tested, 1.6% active | AID 686970;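 note: NT is the 2HG producing partner of a matched IDH1 knockdown line; potency is the fitted concentration of half-maximal effect; 0% = DMSO-treated cells and -100% = media-only wells without cells; nearly all actives have a fitted effect of over 55% in size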
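HT-1080-NT; 750 cells/well; 5% FBS RPMI; 48 h compound, 37 degrees C; CellTiter-Glo luminescence; curve fitting and curve-class assignment.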
IL1B secr inh: inhibitors of inflammasome signaling (IL-1 beta secretion) | activity change, % at 57.5 µM | AID 743279 | 360,000 tested, 4.7% active | THP-1 LPS/ATP IL-1B secretion, AlphaLISA, 16 h; active compounds read low; in the data active = activity change below about -50%; inconclusive = mostly about -30% to -49%
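Secreted IL-1B measured by AlphaLISA bead assay after 16 h compound exposure of THP-1 cells; compounds (final up to 57.5 uM) added 1 h before LPS (250 ng/mL) and ATP (1.25 mM) stimulation; lower signal means less secretion.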
The depositor's hits bear a star. Unless noted, calls come from the whole dose curve; as a rule, active = well fitted curve in the direction sought with a large enough effect; inconclusive = small, poorly fitted or top-dose-only effect, or another doubt; inactive = no such curve, though single readings can be large; an effect the other way counts as inactive or inconclusive. Unless noted, % is set by controls: 0 for no effect and ±100 for the full control effect.

`O=C(NCc1ccccc1)/C(=C\c1ccc(F)cc1)NC(=O)c1ccco1` gave HT1080 IDH1KD tx 4.1%, TDP1 cell noCPT -12.7%, TDP1 cell CPT 0.0%, HT1080NT lethal -2.0% and IL1B secr inh -12.1.
Screening COc1ccc(NC(=O)Cn2nnc(-c3ccccc3NC(=O)c3cccs3)n2)cc1 returned HT1080 IDH1KD tx inconclusive, TDP1 cell noCPT inconclusive, TDP1 cell CPT inconclusive, HT1080NT lethal inconclusive and IL1B secr inh -4.7.
`CN(C)CCNc1nccc(N2CCN(C)CC2)n1` gave TDP1 cell noCPT -9.5% and TDP1 cell CPT 8.5%.
For CCOC(=O)c1ccc(NC(=O)NC2=NCCS2)cc1 the results were HT1080 IDH1KD tx 2.31µM*, TDP1 cell noCPT inconclusive, TDP1 cell CPT -29.8%, HT1080NT lethal 2.59µM* and IL1B secr inh 39.9.
`CN1CCN(c2nnc(-c3ccc(Cl)cc3)c3ccccc23)CC1` gave HT1080 IDH1KD tx -7.4%, TDP1 cell noCPT inconclusive, TDP1 cell CPT inconclusive, HT1080NT lethal -21.4% and IL1B secr inh -16.0.
`CCN(CC)c1ccc2cc(S(=O)(=O)c3ccc(Cl)cc3)c(=O)oc2c1` gave HT1080 IDH1KD tx -3.3%, TDP1 cell noCPT inconclusive, TDP1 cell CPT inconclusive, HT1080NT lethal 0.0% and IL1B secr inh 16.7.
COc1cc2nc(=S)n3[nH]c(COc4ccccc4C)nc3c2cc1OC was read as HT1080 IDH1KD tx -4.7%, TDP1 cell noCPT 5.8µM*, TDP1 cell CPT 1.16µM*, HT1080NT lethal 6.1% and IL1B secr inh 6.9.
Screening CC(C)(C)c1ccc(C(O)c2ncc(-c3ccc(F)cc3)[nH]2)cc1 (configuration not stated) returned HT1080 IDH1KD tx inconclusive, TDP1 cell noCPT -40.1%, TDP1 cell CPT inconclusive, HT1080NT lethal inconclusive and IL1B secr inh -66.7*.
Cc1ccc(C(c2nnnn2CCc2ccccc2)N2CCC(C)CC2)cc1 (configuration not stated) was read as HT1080 IDH1KD tx inconclusive, TDP1 cell noCPT 16.4µM*, TDP1 cell CPT inconclusive, HT1080NT lethal -29.4% and IL1B secr inh -63.5*.
For C[C@H]1CN([C@@H](C)CO)C(=O)c2cc(C#CCC3CCCC3)cnc2O[C@@H]1CN(C)C(=O)CC1CC1 the results were HT1080 IDH1KD tx -11.9%, TDP1 cell noCPT inconclusive, TDP1 cell CPT inconclusive, HT1080NT lethal -1.0% and IL1B secr inh -21.2.
Screening CC(=O)c1ccc(OCc2cc(C(=O)N3CCCCCCC3)no2)cc1 returned HT1080 IDH1KD tx -10.2%, TDP1 cell noCPT 4.11µM*, TDP1 cell CPT inconclusive, HT1080NT lethal 0.3% and IL1B secr inh -12.1.
O=C(NCC(c1cccs1)S(=O)(=O)c1cccs1)c1ccc(Cl)cc1 (configuration not stated) was read as TDP1 cell noCPT 18.4µM* and TDP1 cell CPT inconclusive.
For O=C(/C=C/c1ccco1)Nc1ccc(Oc2ccc(Cl)cc2)cc1 the results were HT1080 IDH1KD tx 4.11µM*, TDP1 cell noCPT 3.26µM*, TDP1 cell CPT 4.11µM*, HT1080NT lethal 5.8µM* and IL1B secr inh -6.5.
Screening Cn1ncc2c(N3CCN(c4ccccc4F)CC3)ncnc21 returned HT1080 IDH1KD tx -4.7%, TDP1 cell noCPT 23.1µM*, TDP1 cell CPT inconclusive, HT1080NT lethal 6.2% and IL1B secr inh -3.0.
`CC1(C)C(=O)Nc2ccccc2N1C(=O)COC(=O)c1cccnc1Cl` gave HT1080 IDH1KD tx 7.7%, TDP1 cell noCPT 2.0%, TDP1 cell CPT 2.4%, HT1080NT lethal 11.8% and IL1B secr inh 9.4.
`O=C(O)c1ccc2nc(-c3cc4cc(Cl)ccc4oc3=O)[nH]c2c1` gave TDP1 cell noCPT -0.1% and TDP1 cell CPT inconclusive.
`O=C(CN1C(=O)/C(=C/c2ccc(F)cc2)SC1=S)NC1CCS(=O)(=O)C1` (configuration not stated) gave HT1080 IDH1KD tx -0.4%, TDP1 cell noCPT -13.6%, TDP1 cell CPT -19.9%, HT1080NT lethal 7.3% and IL1B secr inh -12.7.
